{
  "source": "PubChem BioAssay AID652233",
  "about": "(Johns Hopkins Ion Channel Center, 2013)",
  "note": "Among all 2,300 compounds or so, fewer than 10 were called active.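 How the source made its calls: active means yellow fluorescent protein signal ratio exceeding the buffer control mean by over 5 SD of those controls; inactive means the rest.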 The list is a sample of the results.",
  "data": [
    {"assay": "iodide YFP quench changes in parental YFP-HEK293, counter-screen for TMEM16A inhibitor project, cell-based (AID 652233);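 further: ratio is mean of duplicate wells from kinetic YFP trace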", "conditions": "ionomycin, at 10 µM", "values": [
      {"smiles": "O=C(Nc1ccccc1)c1ccccc1NC(=O)C(F)(F)F", "YFP ratio F(max-min)/F0": "-0.833 (inactive)"},
      {"smiles": "Cn1c(CN2CCOCC2)nc2cc(NC(=O)c3ccc(Cl)cc3)ccc21", "YFP ratio F(max-min)/F0": "-0.87 (inactive)"},
      {"smiles": "Cc1ccc(C(=O)O)cc1-c1ccc(/C=C2\\SC(=O)N(CC(=O)Nc3ccc4c(c3)OCO4)C2=O)o1", "YFP ratio F(max-min)/F0": "-1.05 (inactive)"},
      {"smiles": "CCc1cc2c(N3CCN(c4nnc(CC)s4)CC3)ncnc2s1", "YFP ratio F(max-min)/F0": "-1.01 (inactive)"},
      {"smiles": "Cc1ccc(-c2csc(-c3c[nH]c4ccccc34)n2)cc1", "YFP ratio F(max-min)/F0": "-0.919 (inactive)"},
      {"smiles": "CN(Cc1cccnc1)C(=O)c1cc(COc2ccc3ncccc3c2)on1", "YFP ratio F(max-min)/F0": "-0.909 (inactive)"},
      {"smiles": "CCOC(=O)C1CCN(c2ncnc3c2oc2ccc(Br)cc23)CC1", "YFP ratio F(max-min)/F0": "-1.19 (inactive)"},
      {"smiles": "O=C1NC(=O)C2C1C(c1ccc([N+](=O)[O-])cc1)=NN2Cc1ccccc1", "note": "(stereo not drawn)", "YFP ratio F(max-min)/F0": "-1.22 (inactive)"},
      {"smiles": "Cc1ccc2c(c1)N(CC(=O)N1CCCc3ccccc31)C(=O)C(C)O2", "note": "(stereo not drawn)", "YFP ratio F(max-min)/F0": "-1.08 (inactive)"},
      {"smiles": "O=S1(=O)CCN(Cc2ccccc2Cl)CC1", "YFP ratio F(max-min)/F0": "-0.979 (inactive)"},
      {"smiles": "N#Cc1nc(N)nc(N(c2ccccc2)c2ccccc2)n1", "YFP ratio F(max-min)/F0": "-1.24 (inactive)"},
      {"smiles": "CCCOc1ccc(Cc2c(Cl)nc(SC)nc2NC)cc1", "YFP ratio F(max-min)/F0": "-1.09 (inactive)"},
      {"smiles": "Cc1ccc(NC(=O)CN(C)CC(=O)Nc2cccc(F)c2)cc1[N+](=O)[O-]", "YFP ratio F(max-min)/F0": "-0.913 (inactive)"},
      {"smiles": "CCN(CC)S(=O)(=O)c1ccc(N(C)Cc2ccc(C(F)(F)F)cc2)nc1", "YFP ratio F(max-min)/F0": "-1.04 (inactive)"},
      {"smiles": "CC1CCN(C(=O)c2ccc(CSc3ccc(Cl)cc3)cc2)CC1", "YFP ratio F(max-min)/F0": "-0.991 (inactive)"},
      {"smiles": "COc1ccc(-n2c(C)cc(C(=O)CSc3nnc(-c4cccs4)o3)c2C)cc1", "YFP ratio F(max-min)/F0": "-1.16 (inactive)"},
      {"smiles": "CCn1nccc1C(=O)Nc1ccc(S(=O)(=O)NC23CC4CC(CC(C4)C2)C3)cc1", "YFP ratio F(max-min)/F0": "-1.03 (inactive)"},
      {"smiles": "O=C(CN1CCN(C(=S)NC2CCCC2)CC1)Nc1ccc(Oc2ccccc2)cc1", "YFP ratio F(max-min)/F0": "-1.09 (inactive)"},
      {"smiles": "Cc1ccc(N)cc1-n1c(C)ccc1C", "YFP ratio F(max-min)/F0": "-1.02 (inactive)"},
      {"smiles": "CN(C)c1cc[n+](Cc2ccccc2)cc1", "YFP ratio F(max-min)/F0": "-1.12 (inactive)"},
      {"smiles": "Cn1c(CCN2CCCCCC2)nc2cc(NC(=O)Nc3ccccc3)ccc21", "YFP ratio F(max-min)/F0": "-1.1 (inactive)"},
      {"smiles": "COc1cc(CC(=O)Nc2nc(-c3ccc(F)c(F)c3)cs2)cc(OC)c1OC", "YFP ratio F(max-min)/F0": "-1.01 (inactive)"},
      {"smiles": "S=C(NCC1CCCO1)N1CCN(c2ccc(Cl)c(Cl)c2)CC1", "note": "(stereo not drawn)", "YFP ratio F(max-min)/F0": "-0.789 (inactive)"},
      {"smiles": "O=c1cc(C(F)(F)F)[nH]c(=O)n1C1CCCCC1", "YFP ratio F(max-min)/F0": "-1.23 (inactive)"},
      {"smiles": "CCCc1cc(=S)n2c([nH]c3ccccc32)c1C#N", "YFP ratio F(max-min)/F0": "-0.888 (inactive)"},
      {"smiles": "Cc1ccc(NC(=O)C(C)c2cccc(C(=O)c3ccccc3)c2)cc1", "note": "(stereo not drawn)", "YFP ratio F(max-min)/F0": "-1.26 (inactive)"},
      {"smiles": "Cc1nc(CNS(=O)(=O)c2ccc(Oc3ccccc3)cc2)cs1", "YFP ratio F(max-min)/F0": "-1.1 (inactive)"},
      {"smiles": "C=CCSc1nsc(NC(=O)Nc2cccc(C(C)=O)c2)n1", "YFP ratio F(max-min)/F0": "-1.12 (inactive)"},
      {"smiles": "O=C(O)c1ccc(NC(=O)C2CCCCC2)cc1", "YFP ratio F(max-min)/F0": "-1.22 (inactive)"},
      {"smiles": "Fc1ccc2[nH]c3c(N4CCSCC4)ncnc3c2c1", "YFP ratio F(max-min)/F0": "-1.05 (inactive)"},
      {"smiles": "CCCC(=O)Nc1ccccc1N1CCN(C(=O)c2ccccc2)CC1", "YFP ratio F(max-min)/F0": "-1.02 (inactive)"},
      {"smiles": "COc1ccc(-c2nc(CCNC(=O)c3ccc(Br)o3)cs2)cc1", "YFP ratio F(max-min)/F0": "-1.06 (inactive)"},
      {"smiles": "COc1ccc(NC(=O)C2=CC(c3ccc(OC)c(OC)c3)=NS(=O)(=O)N2C)cc1", "YFP ratio F(max-min)/F0": "-1.13 (inactive)"},
      {"smiles": "Cc1[nH]n(-c2cccc(Cl)c2)c(=O)c1-c1ccc(Cl)cc1", "YFP ratio F(max-min)/F0": "-0.864 (inactive)"},
      {"smiles": "CCOC(=O)C1=C(CN2CCc3ccccc32)NC(=O)NC1c1cccc([N+](=O)[O-])c1", "note": "(stereo not drawn)", "YFP ratio F(max-min)/F0": "-1.14 (inactive)"},
      {"smiles": "Cc1ccc(C)c(N2CCN(C(=O)CCCCn3c(=O)[nH]c4ccccc4c3=O)CC2)c1", "YFP ratio F(max-min)/F0": "-1 (inactive)"},
      {"smiles": "CSc1nnc2c(n1)OC(c1ccsc1)N(C(C)=O)c1ccccc1-2", "note": "(stereo not drawn)", "YFP ratio F(max-min)/F0": "-1.24 (inactive)"},
      {"smiles": "CC(=O)c1cc(CN2CCC(C(=O)Nc3cccc(-c4cscn4)c3)CC2)cs1", "YFP ratio F(max-min)/F0": "-0.907 (inactive)"},
      {"smiles": "Cc1cccc(-n2c(SCC(N)=O)nc3c(c2=O)C2(CCCCC2)Cc2ccccc2-3)c1", "YFP ratio F(max-min)/F0": "-0.969 (inactive)"},
      {"smiles": "COc1ccc(C(=O)NC2CCCc3c2cnn3-c2cccc(C)c2C)c(OC)n1", "note": "(stereo not drawn)", "YFP ratio F(max-min)/F0": "-0.94 (inactive)"},
      {"smiles": "CCOC(=O)C(Sc1ncc(C#N)c(N)n1)C(C)C", "note": "(stereo not drawn)", "YFP ratio F(max-min)/F0": "-1.02 (inactive)"},
      {"smiles": "O=C(NCCc1ccc2c(c1)OCCO2)c1cc2ccccc2o1", "YFP ratio F(max-min)/F0": "-0.931 (inactive)"},
      {"smiles": "COc1ccc(Cl)cc1NC(=O)CCS(=O)(=O)c1cc2c(cc1C)NC(=O)CO2", "YFP ratio F(max-min)/F0": "-0.855 (inactive)"}
    ]}
  ]
}
